For 36 molecules, Potency and outcome results are on record in PubChem BioAssay (NCATS).

Records with an inconclusive call do not appear. Where a call stands in place of a potency, no number is given. Activity calls are given as the source filed them. Unless noted, calls follow the shape of the dose curve; as a rule, active = well fitted curve in the direction sought with a large enough effect; inconclusive = small, poorly fitted or top-dose-only effect, or another doubt; inactive = no such curve, though single readings can be large; an effect the other way counts as inactive or inconclusive.

Glutaminase kidney isoform, mitochondrial (Homo sapiens), sequence (O94925 whole entry, looked up, canonical isoform): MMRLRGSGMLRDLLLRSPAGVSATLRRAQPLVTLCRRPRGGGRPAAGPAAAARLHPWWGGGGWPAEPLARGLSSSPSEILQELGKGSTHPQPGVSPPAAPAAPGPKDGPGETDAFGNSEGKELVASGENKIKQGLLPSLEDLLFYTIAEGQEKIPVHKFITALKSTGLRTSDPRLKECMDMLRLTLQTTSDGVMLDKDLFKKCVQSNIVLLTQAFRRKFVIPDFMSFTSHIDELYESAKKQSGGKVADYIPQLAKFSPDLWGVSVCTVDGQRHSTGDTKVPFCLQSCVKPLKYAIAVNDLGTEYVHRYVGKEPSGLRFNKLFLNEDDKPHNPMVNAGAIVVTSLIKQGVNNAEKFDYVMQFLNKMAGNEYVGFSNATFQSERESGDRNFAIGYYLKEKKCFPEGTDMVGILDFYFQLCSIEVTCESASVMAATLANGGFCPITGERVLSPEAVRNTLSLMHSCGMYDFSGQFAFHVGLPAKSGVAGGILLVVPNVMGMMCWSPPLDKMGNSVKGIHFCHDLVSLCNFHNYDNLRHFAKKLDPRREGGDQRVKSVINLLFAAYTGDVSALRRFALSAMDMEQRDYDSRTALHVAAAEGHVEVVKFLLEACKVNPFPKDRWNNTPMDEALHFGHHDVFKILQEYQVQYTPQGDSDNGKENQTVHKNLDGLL
Glucagon-like peptide 1 receptor (Homo sapiens), sequence (P43220 whole entry, looked up): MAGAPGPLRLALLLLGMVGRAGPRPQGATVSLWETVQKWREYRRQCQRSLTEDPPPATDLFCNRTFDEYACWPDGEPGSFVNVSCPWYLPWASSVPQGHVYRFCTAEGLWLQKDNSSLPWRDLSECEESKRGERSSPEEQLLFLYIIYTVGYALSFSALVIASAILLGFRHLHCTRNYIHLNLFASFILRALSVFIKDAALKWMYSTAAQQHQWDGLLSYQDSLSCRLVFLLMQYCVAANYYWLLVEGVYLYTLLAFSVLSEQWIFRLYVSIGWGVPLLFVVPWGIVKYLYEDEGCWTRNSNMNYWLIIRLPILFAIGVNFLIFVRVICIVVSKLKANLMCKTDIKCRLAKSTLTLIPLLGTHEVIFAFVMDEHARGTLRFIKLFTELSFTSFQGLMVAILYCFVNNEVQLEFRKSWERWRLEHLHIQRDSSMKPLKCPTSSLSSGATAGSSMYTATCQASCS

System in the first assay: not listed separately
Briefly: S16 Schwann cell PMP22 intronic element beta-lactamase assay (AID 624044; calls by dose curve; also: nearly all actives have a fitted effect of over 15% in size). As to conditions: S16 rat Schwann cells, PMP22 element beta-lactamase FRET, 24 h; series mostly up to 38.3 µM. The method, boiled down:
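Beta-lactamase reporter under a PMP22 intronic regulatory element in stable S16 rat Schwann cells; 24 h compound exposure. 460 nm blue signal normalized between DMSO (0%) and potassium clavulanate, with 535 nm FRET tracking viability; curves classed by r2 and response.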
As to `FC(F)OC(F)(F)C(F)Cl` (stereo not given), the Potency entry was “inactive”.
Still for that read-out and setting: the same measure for `c1cc2c(c(NC3=NCCN3)c1)CCCC2`: “inactive”.
Still for that read-out and setting: the same measure for `c1csc(C2(N3CCCCC3)CCCCC2)c1`: “inactive”; for `C=CCN(C1=NCCN1)c1c(Cl)cccc1Cl`: “inactive”.
`CCCC(=O)OC(C(Cl)(Cl)Cl)P(=O)(OC)OC` (stereo not given): the Potency entry was “inactive”.
On the same count and under the same terms, the result for `CCCC(C)(COC(N)=O)COC(=O)NC1CC1` (stereo not given) reads “inactive”.

A further assay addresses Glutaminase kidney isoform, mitochondrial (Homo sapiens) (UniProt O94925). Description: qHTS for Inhibitors of Glutaminase (GLS): LOPAC Validation (AID 624146). Also: nearly all actives have a fitted effect of over 60% in size. Also: potency is read from the fitted curve at half-maximal effect. As to conditions: glutaminase enzyme activity inhibition; series mostly up to 46.1 µM. The method, boiled down:
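Coupled fluorescence readout: glutamate oxidase/HRP/Amplex Red detect glutamate formed by hKGA from L-glutamine (1 mM solution added). Buffer 45 mM KH2PO4 pH 8.2, 0.02% Tween-20; reads at t0 and 30 min RT.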
Take `CNc1ccc2oc(C[C@H]3O[C@@]4(CC[C@H]3C)O[C@H]([C@H](C)C(=O)c3ccc[nH]3)[C@H](C)C[C@H]4C)nc2c1C(=O)O`: the Potency is 3550 nM (active).
On the same count and under the same terms, the same measure for `O=[N+]([O-])c1cc(O)c(O)c([N+](=O)[O-])c1`: 12600 nM (active); for `C[Se]C[C@H](N)C(=O)O`: “inactive”; for `NC(C(=O)O)c1cc(=O)[nH]o1` (stereo not given): “inactive”.
On the same count and under the same terms, the same measure for `COc1ccc2c(c1)/C(=C/c1cnc[nH]1)C(=O)N2`: “inactive”; for `CCCN(CCC)CCc1c[nH]c2ccc(C(N)=O)cc12`: “inactive”.
On the same count and under the same terms, the result for `COc1ccc2c(c1)C13CCCCC1C(C2)N(C)CC3` (stereo not given) reads “inactive”.
Take `CC(=O)NBr`: the Potency result was “inactive”.
The same measure, in the same setting: the same measure for `CCN(CCCl)Cc1ccccc1Br`: “inactive”; for `NC(=O)CI`: “inactive”; for `Cc1o[nH]c(=O)c1CC(N)C(=O)O` (stereo not given): “inactive”.
In the case of `CC(N)[C@H](O)c1ccc(O)c(O)c1` (stereo not given in full), the Potency entry is “inactive”.
Still for that read-out and setting: the result for `CN1CCC(c2c[nH]c3ccc(O)cc23)CC1` reads 1260 nM (active); that for `CN(N=O)c1ccc(O)c(O)c1`, “inactive”.
In the case of `CC(N)Cc1c[nH]c2ccc(OCc3cccs3)cc12` (stereo not given), the Potency result is “inactive”.
Regarding `N[C@@H](CCl)C(=O)O`, the Potency result was “inactive”.
The same measure, in the same setting: the result for `C=CCN(C1=NCCN1)c1c(Cl)cccc1Cl` reads “inactive”; that for `COC(=O)N1CCN(C(=O)Cc2ccc(Cl)c(Cl)c2)C(CN2CCCC2)C1` (stereo not given), “inactive”.
On the same count and under the same terms, the result for `NCCCP(=O)(O)O` reads “inactive”.
Still for that read-out and setting: the result for `CN(N=O)c1cc(O)ccc1O` reads 1780 nM (active); that for `NC(CCCCCP(=O)(O)O)C(=O)O` (stereo not given), “inactive”.

System in the next assay: not listed separately
Briefly: qHTS of Trypanosoma Brucei Inhibitors: LOPAC Validation (AID 624147). As to conditions: purified enzyme assay, luminescence, 45 min; series mostly up to 57.5 µM. The method, boiled down:
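Assay buffer: 50 mM TEA pH 7.2, 100 mM KCl, 10 mM MgCl2, 0.05% BSA, 0.01% Tween-20. Pyruvate kinase from T. brucei plus substrate met compound, then ADP (130 uM final). Luminescence was read post 45 min RT.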
For orientation: Quantitative high-throughput screening tests each substance at several concentrations.
On to `O=[N+]([O-])c1ccc2nc(N3CCNCC3)ccc2c1`, for which the Potency entry was “inactive”.
Same read-out and setting: the same measure for `CC(=O)c1c(O)c(C)c(O)c(Cc2c(O)c3c(c(C(=O)/C=C/c4ccccc4)c2O)OC(C)(C)C=C3)c1O`: “inactive”.
The same measure, in the same setting: the result for `CCCN(CCC)[C@H]1CCc2c(F)ccc(O)c2C1` reads “inactive”; that for `NNC(=O)c1ccc(O)cc1`, “inactive”; that for `COc1ccc2[nH]cc(CCN)c2c1`, “inactive”.
As for `C=CCN(C1=NCCN1)c1c(Cl)cccc1Cl`, the Potency entry was “inactive”.
Regarding `Cc1[nH]c2ccc(O)cc2c1CCN`, the Potency result is “inactive”.
As to `O=S1(=O)N(CCN2CC=C(c3c[nH]c4cc(F)ccc34)CC2)c2cccc3c2N1CCC3`, the Potency entry is “inactive”.

In the next assay the target is Glucagon-like peptide 1 receptor (Homo sapiens) (UniProt P43220). Description: qHTS of GLP-1 Receptor Agonists: LOPAC Validation (AID 624148).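 Also: luminescence from a luciferase reporter switched on by cAMP; higher luminescence signal means agonism.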 As to conditions: GLP-1R agonist cell assay; series mostly up to 46.1 µM. A digest of the protocol:
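Agonism scored as increased luciferase luminescence driven by cAMP in HEK293 clones carrying GLP-1R. Cells settled 12 hours, received compound for 4-6 hr at 37 deg C, 5% CO2, and were read after 12 min detection reagent at RT.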
In the case of `CNc1ccc2oc(C[C@H]3O[C@@]4(CC[C@H]3C)O[C@H]([C@H](C)C(=O)c3ccc[nH]3)[C@H](C)C[C@H]4C)nc2c1C(=O)O`, the result was inactive.
On the same count and under the same terms, the same measure for `O=[N+]([O-])c1cc(O)c(O)c([N+](=O)[O-])c1`: “inactive”; for `C[Se]C[C@H](N)C(=O)O`: “inactive”; for `NC(C(=O)O)c1cc(=O)[nH]o1` (stereo not given): “inactive”.
Turning to `Oc1ccc2c3c1O[C@H]1c4[nH]c5ccccc5c4C[C@@]4(O)C(C2)N(CC2CC2)CCC314` (stereo not given in full), the molecule was called inactive.
Still for that read-out and setting: the result for `NC(N)=NOCC[C@H](N)C(=O)O` reads “inactive”; that for `COc1ccc2c(c1)/C(=C/c1cnc[nH]1)C(=O)N2`, “inactive”.
Same read-out and setting: the same measure for `O=[N+]([O-])c1ccc2nc(N3CCNCC3)ccc2c1`: “inactive”; for `CC(=O)c1c(O)c(C)c(O)c(Cc2c(O)c3c(c(C(=O)/C=C/c4ccccc4)c2O)OC(C)(C)C=C3)c1O`: “inactive”; for `CCCN(CCC)[C@H]1CCc2c(F)ccc(O)c2C1`: “inactive”.
On the same count and under the same terms, the result for `CCCN(CCC)CCc1c[nH]c2ccc(C(N)=O)cc12` reads “inactive”; that for `COc1ccc2c(c1)C13CCCCC1C(C2)N(C)CC3` (stereo not given), “inactive”; that for `CC(=O)NBr`, “inactive”.
Turning to `CCN(CCCl)Cc1ccccc1Br`, the outcome was inactive.
On the same count and under the same terms, the result for `NC(=O)CI` reads “inactive”; that for `NNC(=O)c1ccc(O)cc1`, “inactive”.
On the same count and under the same terms, the same measure for `Cc1o[nH]c(=O)c1CC(N)C(=O)O` (stereo not given): “inactive”; for `CN1CCC(c2c[nH]c3ccc(O)cc23)CC1`: “inactive”.
Same read-out and setting: the result for `COc1ccc2[nH]cc(CCN)c2c1` reads “inactive”; that for `CN(N=O)c1ccc(O)c(O)c1`, “inactive”; that for `CC(N)Cc1c[nH]c2ccc(OCc3cccs3)cc12` (stereo not given), “inactive”.
Take `N[C@@H](CCl)C(=O)O`: the outcome was inactive.
On the same count and under the same terms, the same measure for `C=CCN(C1=NCCN1)c1c(Cl)cccc1Cl`: “inactive”; for `COC(=O)N1CCN(C(=O)Cc2ccc(Cl)c(Cl)c2)C(CN2CCCC2)C1` (stereo not given): “inactive”.
Still for that read-out and setting: the same measure for `Cc1[nH]c2ccc(O)cc2c1CCN`: “inactive”.
Still for that read-out and setting: the same measure for `NCCCP(=O)(O)O`: “inactive”; for `O=S1(=O)N(CCN2CC=C(c3c[nH]c4cc(F)ccc34)CC2)c2cccc3c2N1CCC3`: “inactive”; for `CN(N=O)c1cc(O)ccc1O`: “inactive”.
As for `NC(CCCCCP(=O)(O)O)C(=O)O` (stereo not given), the result was inactive.

System in a further assay: not listed separately
Description: qHTS of Nrf2 Activators: LOPAC Validation (AID 624149). Also: potency is read from the fitted curve at half-maximal effect. Particulars: Nrf2/ARE reporter cell assay; series mostly up to 46.1 µM. The method, boiled down: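 Following overnight seeding in 5% FBS OPTI-MEM, AREc32_Fluc cells receive compounds for a 24 hr incubation at 37 deg C with 5% CO2. Steady-Glo is added, and after 30 min at RT luminescence is recorded.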
With `CNc1ccc2oc(C[C@H]3O[C@@]4(CC[C@H]3C)O[C@H]([C@H](C)C(=O)c3ccc[nH]3)[C@H](C)C[C@H]4C)nc2c1C(=O)O`, the Potency result is “inactive”.
`O=[N+]([O-])c1cc(O)c(O)c([N+](=O)[O-])c1`: the Potency result is “inactive”.
As to `C[Se]C[C@H](N)C(=O)O`, the Potency result is “inactive”.
Still for that read-out and setting: the same measure for `NC(C(=O)O)c1cc(=O)[nH]o1` (stereo not given): “inactive”.
On the same count and under the same terms, the result for `Oc1ccc2c3c1O[C@H]1c4[nH]c5ccccc5c4C[C@@]4(O)C(C2)N(CC2CC2)CCC314` (stereo not given in full) reads “inactive”; that for `NC(N)=NOCC[C@H](N)C(=O)O`, “inactive”.
In the case of `COc1ccc2c(c1)/C(=C/c1cnc[nH]1)C(=O)N2`, the Potency entry was “inactive”.
The same measure, in the same setting: the same measure for `O=[N+]([O-])c1ccc2nc(N3CCNCC3)ccc2c1`: “inactive”; for `CC(=O)c1c(O)c(C)c(O)c(Cc2c(O)c3c(c(C(=O)/C=C/c4ccccc4)c2O)OC(C)(C)C=C3)c1O`: “inactive”.
The same measure, in the same setting: the result for `CCCN(CCC)[C@H]1CCc2c(F)ccc(O)c2C1` reads “inactive”.
The same measure, in the same setting: the result for `CCCN(CCC)CCc1c[nH]c2ccc(C(N)=O)cc12` reads “inactive”; that for `COc1ccc2c(c1)C13CCCCC1C(C2)N(C)CC3` (stereo not given), “inactive”.
For the molecule `CC(=O)NBr`, the Potency entry is “inactive”.
Same read-out and setting: the same measure for `CCN(CCCl)Cc1ccccc1Br`: “inactive”; for `NC(=O)CI`: “inactive”.
Consider `NNC(=O)c1ccc(O)cc1`, for which the Potency entry was “inactive”.
On the same count and under the same terms, the result for `Cc1o[nH]c(=O)c1CC(N)C(=O)O` (stereo not given) reads “inactive”; that for `CC(N)[C@H](O)c1ccc(O)c(O)c1` (stereo not given in full), “inactive”.
Still for that read-out and setting: the result for `CN1CCC(c2c[nH]c3ccc(O)cc23)CC1` reads “inactive”; that for `NC(N)=Nc1ccc2[nH]c3c(c2c1)C[C@@]1(O)[C@H]2Cc4ccc(O)c5c4[C@@]1(CCN2CC1CC1)[C@H]3O5`, 2910 nM (active).
With `COc1ccc2[nH]cc(CCN)c2c1`, the Potency entry is “inactive”.
On the same count and under the same terms, the same measure for `CN(N=O)c1ccc(O)c(O)c1`: “inactive”; for `CC(N)Cc1c[nH]c2ccc(OCc3cccs3)cc12` (stereo not given): “inactive”.
Still for that read-out and setting: the same measure for `N[C@@H](CCl)C(=O)O`: “inactive”; for `C=CCN(C1=NCCN1)c1c(Cl)cccc1Cl`: “inactive”; for `COC(=O)N1CCN(C(=O)Cc2ccc(Cl)c(Cl)c2)C(CN2CCCC2)C1` (stereo not given): “inactive”.
The same measure, in the same setting: the same measure for `Cc1[nH]c2ccc(O)cc2c1CCN`: “inactive”.
As to `NCCCP(=O)(O)O`, the Potency entry is “inactive”.
On the same count and under the same terms, the same measure for `O=S1(=O)N(CCN2CC=C(c3c[nH]c4cc(F)ccc34)CC2)c2cccc3c2N1CCC3`: “inactive”; for `CN(N=O)c1cc(O)ccc1O`: “inactive”; for `NC(CCCCCP(=O)(O)O)C(=O)O` (stereo not given): “inactive”.
